PubChem BioAssay
Active and inactive are the calls of the source. Unless noted, how the calls were made is not given here.

Legend:
[1] = anti-His antibody binders, primary screen, artefact control for SMM control protein annotation, biochemical, small-molecule microarray, 635 nm fluorescence (AID 1128); details: anti-His Alexa647 antibody binding, higher = more signal;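 further: score merges feature fluorescence with signal-to-noise for each printed compound spot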
[2] = system: Human papillomavirus type 1a E7 protein (residues 1-88); assay: HPV1a E7 small-molecule binders, primary screen, biochemical, small-molecule microarray, residues 1-88, 635 nm (AID 1129); details: small-molecule microarray binding, fluorescence 635 nm; higher = more signal
[3] = target: Focal adhesion kinase 1 (Homo sapiens) (UniProt Q05397); assay: small-molecule microarray binders of FAK, primary screen, biochemical, 635/667 nm fluorescence, BSA, DTT (AID 1130); details: PTK2 binding, 635 nm fluorescence, higher = more signal;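 further: composite of spot emission at 667 nm and signal to noise over triplicate slides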
Focal adhesion kinase 1 (Homo sapiens), sequence (Q05397 whole entry, looked up): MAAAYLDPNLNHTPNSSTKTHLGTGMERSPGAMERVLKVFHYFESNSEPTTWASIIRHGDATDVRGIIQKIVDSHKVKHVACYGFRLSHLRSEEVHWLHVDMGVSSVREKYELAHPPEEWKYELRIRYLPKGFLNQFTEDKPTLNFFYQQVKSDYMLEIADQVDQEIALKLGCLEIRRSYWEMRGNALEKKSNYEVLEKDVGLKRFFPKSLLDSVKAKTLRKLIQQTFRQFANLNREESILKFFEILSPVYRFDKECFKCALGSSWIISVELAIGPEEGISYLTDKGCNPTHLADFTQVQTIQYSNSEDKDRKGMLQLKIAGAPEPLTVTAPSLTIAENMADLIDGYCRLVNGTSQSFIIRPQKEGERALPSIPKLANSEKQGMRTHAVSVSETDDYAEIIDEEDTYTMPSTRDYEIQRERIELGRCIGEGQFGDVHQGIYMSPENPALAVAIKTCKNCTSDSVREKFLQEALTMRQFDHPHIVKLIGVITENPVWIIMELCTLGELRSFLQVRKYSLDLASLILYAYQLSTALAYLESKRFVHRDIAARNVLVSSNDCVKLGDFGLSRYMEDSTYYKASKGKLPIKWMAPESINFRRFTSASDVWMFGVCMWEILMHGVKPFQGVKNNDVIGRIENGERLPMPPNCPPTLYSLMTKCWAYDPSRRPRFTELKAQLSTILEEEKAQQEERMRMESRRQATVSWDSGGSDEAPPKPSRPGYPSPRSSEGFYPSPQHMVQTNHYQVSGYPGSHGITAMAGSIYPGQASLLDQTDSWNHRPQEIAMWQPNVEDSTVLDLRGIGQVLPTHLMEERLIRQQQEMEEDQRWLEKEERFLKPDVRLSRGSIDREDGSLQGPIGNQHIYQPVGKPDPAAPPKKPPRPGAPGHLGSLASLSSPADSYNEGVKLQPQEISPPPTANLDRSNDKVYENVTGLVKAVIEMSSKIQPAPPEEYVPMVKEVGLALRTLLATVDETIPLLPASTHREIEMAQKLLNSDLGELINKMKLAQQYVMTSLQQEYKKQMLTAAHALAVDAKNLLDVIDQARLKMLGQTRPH

[4] = system: Fibrinogen (Alexa647-labelled); assay: fibrinogen binders on compound microarrays, profiling panel, artefact control for SMM control-protein annotation, biochemical, small-molecule microarray, 635/667 nm fluorescence (AID 1131); details: fibrinogen-A647 binding fluorescence, higher = more signal;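 further: z-score merges 667 nm fluorescence with per-spot signal-to-noise over triplicate slides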
[5] = target: Follistatin (Homo sapiens) (UniProt P19883); assay: follistatin binders on small-molecule microarrays, primary screen, biochemical, small-molecule microarray, 635/667 nm fluorescence (AID 1132); details: FST binding, 635 nm fluorescence, higher = more signal
Follistatin (Homo sapiens), sequence (P19883 whole entry, looked up): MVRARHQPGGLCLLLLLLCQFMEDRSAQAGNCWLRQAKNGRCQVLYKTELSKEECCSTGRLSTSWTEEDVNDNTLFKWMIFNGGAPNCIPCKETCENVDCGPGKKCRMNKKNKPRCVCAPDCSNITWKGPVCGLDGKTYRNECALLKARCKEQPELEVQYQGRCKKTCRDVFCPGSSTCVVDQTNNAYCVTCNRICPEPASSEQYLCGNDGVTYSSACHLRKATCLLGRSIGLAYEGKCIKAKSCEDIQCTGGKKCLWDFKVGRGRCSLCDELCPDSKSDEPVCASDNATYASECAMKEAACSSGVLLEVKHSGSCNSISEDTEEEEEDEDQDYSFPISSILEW

[6] = target: Fibroblast growth factor 2 (Homo sapiens) (UniProt P09038); assay: FGF2 binders on small-molecule microarrays, primary screen, biochemical, small-molecule microarray, 635/667 nm fluorescence (AID 1133); details: small-molecule microarray binding, FGF2, fluorescence 635/667; higher = more signal
Fibroblast growth factor 2 (Homo sapiens), sequence (P09038 whole entry, looked up): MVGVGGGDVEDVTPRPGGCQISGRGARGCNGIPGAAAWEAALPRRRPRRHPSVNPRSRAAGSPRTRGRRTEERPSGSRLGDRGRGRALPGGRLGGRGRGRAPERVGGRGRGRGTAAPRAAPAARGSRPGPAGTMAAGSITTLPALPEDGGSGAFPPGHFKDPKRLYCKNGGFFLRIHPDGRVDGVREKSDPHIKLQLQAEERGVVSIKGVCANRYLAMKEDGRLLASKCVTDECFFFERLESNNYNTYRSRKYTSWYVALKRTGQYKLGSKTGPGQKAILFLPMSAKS

[7] = mitochondrial membrane potential change in A549 cells, profiling panel, cell-based, JC-1 fluorescence, basal, 24 h, 100 nL (AID 1138); details: higher = more signal;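 further: A549 lung adenocarcinoma cells under basal conditions with no added stimulus; test concentration not given here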
Lefty1 = Lefty1 binders on small-molecule microarrays, primary screen, biochemical, small-molecule microarray, 635/667 nm fluorescence (AID 1139); details: small-molecule microarray binding, fluorescence 635/667; higher = more signal
[8] = system: wheat germ agglutinin (Triticum aestivum), Alexa647-labelled; assay: wheat germ agglutinin binders on compound microarrays, profiling panel, artefact control for SMM control-protein annotation, biochemical, small-molecule microarray, 635/667 nm fluorescence (AID 1140); details: WGA-A647 binding, 635 nm fluorescence, higher = more signal;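 further: score merges 667 nm feature emission with signal to noise over triplicate slides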
[9] = target: Luciferin 4-monooxygenase (Photinus pyralis) (UniProt P08659); assay: firefly luciferase enzyme inhibitors, primary screen, biochemical, luminescence, purified enzyme, 2006 set (AID 1141); details: SteadyGlo luminescence, 30 min, higher = more signal, called active from +8 up or from −8 down;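 further: cell-free assay with purified firefly luciferase at 100 ng per well in PBS; test concentration not given here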
Luciferin 4-monooxygenase (Photinus pyralis), sequence (P08659 whole entry, looked up): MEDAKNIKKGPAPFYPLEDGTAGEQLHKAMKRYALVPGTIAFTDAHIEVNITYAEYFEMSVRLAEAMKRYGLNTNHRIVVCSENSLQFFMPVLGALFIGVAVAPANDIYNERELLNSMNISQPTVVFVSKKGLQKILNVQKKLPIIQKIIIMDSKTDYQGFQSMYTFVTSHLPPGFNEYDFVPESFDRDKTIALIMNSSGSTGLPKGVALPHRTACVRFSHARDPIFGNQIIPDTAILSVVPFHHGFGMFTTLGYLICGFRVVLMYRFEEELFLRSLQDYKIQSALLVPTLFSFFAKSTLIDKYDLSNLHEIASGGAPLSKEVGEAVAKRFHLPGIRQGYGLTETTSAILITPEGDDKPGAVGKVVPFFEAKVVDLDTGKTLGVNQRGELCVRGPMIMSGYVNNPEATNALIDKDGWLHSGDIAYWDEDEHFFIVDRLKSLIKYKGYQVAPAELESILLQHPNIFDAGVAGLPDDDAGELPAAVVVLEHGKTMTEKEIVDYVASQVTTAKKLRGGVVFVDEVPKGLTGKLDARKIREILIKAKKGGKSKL

[10] = system: Wnt5a (protein binding on small-molecule microarray); assay: Wnt5a binders on small-molecule microarray, primary screen, biophysical, 635/667 nm fluorescence (AID 1142); details: 635 nm fluorescence, higher = more signal;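 further: fluorescence read at 667 nm with signal to noise per printed feature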
[11] = cell viability in Huh7 cells, primary screen, cytotoxicity control for HCV replication inhibitor project, CellTiter-Glo luminescence, basal, 48 h (AID 1143); details: Huh7 HCV replicon, higher = more signal, called active from +8 up or from −8 down;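 further: Huh7 hepatoma cells carrying a hepatitis C replication reporter with no stimulus; test concentration not given here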
[12] = P. aeruginosa biofilm formation inhibitors, primary screen, PAO1 strain, BacTiter-Glo luminescence, LB-PBS (AID 1144); details: 12 h, higher = more signal
[13] = CREB reporter modulators without forskolin, primary screen, cell-based, PC12, CRE-LacZ reporter, unstimulated (AID 1145); details: no forskolin, luminescence, 4.5 h, higher = more signal, called active from +8 up or from −8 down
[14] = CREB reporter modulators under forskolin, primary screen, cell-based, PC12, CRE-LacZ reporter, forskolin-stimulated (AID 1146); details: luminescence, 4.5 h, higher = more signal, called active from +8 up or from −8 down;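 further: PC12 cells with 6xCRE LacZ reporter stimulated by forskolin 10 µM; beta-galactosidase reporter signal reflecting CREB driven transcription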
[15] = target: Streptavidin (Streptomyces avidinii) (UniProt P22629); assay: streptavidin binders on small-molecule microarray, primary screen, artefact control for SMM compound annotation, biophysical, 635/667 nm fluorescence (AID 1147); details: streptavidin binding, higher = more signal;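 further: signal reflects streptavidin binding to arrayed compounds as a control protein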
Streptavidin (Streptomyces avidinii), sequence (P22629 whole entry, looked up): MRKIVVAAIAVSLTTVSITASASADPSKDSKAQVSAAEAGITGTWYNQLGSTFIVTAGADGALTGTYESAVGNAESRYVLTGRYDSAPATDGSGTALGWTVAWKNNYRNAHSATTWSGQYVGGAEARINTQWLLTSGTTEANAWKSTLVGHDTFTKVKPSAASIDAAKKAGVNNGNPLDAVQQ

[16] = small-molecule binders of probe aInhba, primary screen, biochemical, small-molecule microarray, 635/667 nm fluorescence (AID 1148); details: higher = more signal;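 further: score merges 667nm spot fluorescence with signal-to-noise for antibody binding to printed compounds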
Torsin-1A (Homo sapiens) [17] = target: Torsin-1A (Homo sapiens) (UniProt O14656); assay: torsin A binders from cell lysate, primary screen, small-molecule microarray, wild-type, 635/667 nm (AID 1149); details: COS7 hTOR1A-WT lysate, 635 nm fluorescence, higher = more signal
Torsin-1A (Homo sapiens), sequence (O14656 whole entry, looked up): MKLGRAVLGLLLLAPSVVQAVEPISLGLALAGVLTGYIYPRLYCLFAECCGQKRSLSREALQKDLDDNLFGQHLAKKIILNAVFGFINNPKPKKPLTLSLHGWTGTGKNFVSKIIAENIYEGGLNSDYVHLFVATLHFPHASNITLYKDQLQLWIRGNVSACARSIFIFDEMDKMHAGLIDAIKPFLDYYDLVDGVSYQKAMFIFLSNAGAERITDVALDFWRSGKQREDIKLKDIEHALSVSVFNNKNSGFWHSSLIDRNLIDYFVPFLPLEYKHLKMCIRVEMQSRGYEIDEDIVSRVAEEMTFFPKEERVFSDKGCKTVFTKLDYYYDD

Torsin-1A (Homo sapiens) [18] = target: Torsin-1A (Homo sapiens) (UniProt O14656); assay: small-molecule binders of mutant TOR1A in lysate, primary screen, cell lysate, small-molecule microarray, COS7 lysate, 635/667 nm fluorescence (AID 1150); details: COS7 hTOR1A mutant lysate, 635 nm fluorescence, higher = more signal;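 further: score pools 667 nm emission and signal to noise measuring lysate protein binding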
[19] = system: Sonic hedgehog protein (Shh); assay: small-molecule binders of Shh protein, primary screen, biochemical, small-molecule microarray, 635/667 nm fluorescence (AID 1151); details: small-molecule microarray binding, 635 nm fluorescence; higher = more signal;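 further: Shh protein binding to compounds spotted on small-molecule microarray slides; score combines spot fluorescence intensity with signal-to-noise across triplicate slides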

Row | Structure (SMILES) | composite z-score [1] | composite z-score [2] | composite z-score [3] | composite z-score [4] | composite z-score [5] | composite z-score [6] | z-score [7] | composite z-score (Lefty1) | composite z-score [8] | z-score [9] | composite z-score [10] | z-score [11] | z-score [12] | z-score [13] | z-score [14] | composite z-score [15] | composite z-score [16] | composite z-score (Torsin-1A (Homo sapiens) [17]) | composite z-score (Torsin-1A (Homo sapiens) [18]) | composite z-score [19]
1 | COc1cc2c(cc1O)C(c1cccs1)N(Cc1sc3ccccc3c1Cl)CC2 (stereo not given) | 2.64 | 1.28 | 0.379 | 1.01 | 1.14 | 0.841 | -0.702 | 0.72 | 1.19 | -0.42 (inactive) | 0.702 | -2.5 (inactive) | 0.546 (inactive) | -0.141 (inactive) | 0.93 (inactive) | 1.64 | 0.122 | 1.43 | 1.56 | 0.953
2 | CN(C)CCCCCCNC(=O)[C@@H]1C[C@@H]2C(=O)N[C@@H](CCCCN)C(=O)N2[C@@H]1c1ccc(O)cc1 | 2.6 | 1.33 | 3.73 | 0.957 | 1.54 | 1.6 | -0.742 | 1.66 | 1.73 | 0.307 (inactive) | 1.95 | -1.9 (inactive) | -1.3 (inactive) | -1.08 (inactive) | -0.643 (inactive) | 2.97 | 1.93 | 3.46 | 3.21 | 1.88
3 | C=CCN1C(=O)[C@]2(O[C@H](CCO)[C@@H]([Si](C)(C)c3ccc(OC)cc3)[C@@H]2C)c2cc(N3C(=O)COc4ccccc43)ccc21 | 1.3 | 0.853 | 0.179 | 0.55 | 0.618 | 0.405 | -1.46 | 0.465 | 0.441 | -0.401 (inactive) | 0.01 | -8.07 (active) | 0.518 (inactive) | 27.2 (active) | -3.5 (inactive) | 0.435 | -0.0245 | -0.339 | 0.072 | 1.18
4 | COC(=O)C1=CC(CCCO)=CC(C)N(Cc2cccc(OC(F)(F)F)c2)C=C1C(=O)OC (stereo not given) | 0.178 | 0.702 | 0.955 | -0.269 | -0.278 | -0.807 | 0.142 | -0.0105 | 1.11 | 0.347 (inactive) | 0.145 | -1.07 (inactive) | -0.117 (inactive) | -0.168 (inactive) | 0.308 (inactive) | 0.747 | -0.001 | -0.148 | 0.47 | -0.681
5 | O=C(O)[C@@H]1C[C@@H]2C(=O)N3CCC[C@H]3C(=O)N2[C@@H]1c1cccc(OCCO)c1 | 3.41 | 1.31 | 2.47 | 0.977 | 1.41 | 1.4 | 0.729 | 1.7 | 1.69 | -0.485 (inactive) | 1.25 | -0.0592 (inactive) | 1.36 (inactive) | 0.143 (inactive) | -0.382 (inactive) | 3.76 | 1.95 | 2.99 | 2.12 | 2.02
6 | C=C(C)[C@@H]1CC=C(C(O)C2C=CC3C(=O)N(c4ccccc4)C(=O)C3N2Nc2ccc(C#N)cc2)CC1 (stereo not given in full) | 0.526 | 1.26 | 0.423 | 0.999 | 1.25 | 0.13 | -0.517 | 0.0839 | 1.32 | -0.251 (inactive) | 0.335 | -0.133 (inactive) | -1.68 (inactive) | 0.433 (inactive) | -0.345 (inactive) | 1.48 | 0.361 | 0.202 | 0.454 | -0.0706
7 | COc1ccc(C(=O)Nc2cccc(CN3C(=O)[C@]4(O[C@H](CCn5cc([C@H](O)c6ccccc6)nn5)[C@@H]([Si](C)(C)c5ccc(OC)cc5)[C@@H]4C)c4ccccc43)c2)cc1 | 1.07 | 0.514 | 0.31 | 0.242 | 1.19 | 0.348 | 0.456 | 0.752 | 0.12 | 0.889 (inactive) | 0.194 | -7.81 (inactive) | -0.568 (inactive) | -0.36 (inactive) | -0.413 (inactive) | 0.192 | -0.183 | 0.0107 | 0.205 | 1.69
8 | [N-]=[N+]=Nc1ccccc1C[C@@]1(C(=O)O)N=C(c2ccc(OCCCO)cc2)O[C@@H]1c1ccccc1N=[N+]=[N-] | 2.68 | 1.25 | 0.968 | 0.963 | 0.46 | -0.606 | 0.125 | -0.817 | 1.44 | -5.43 (inactive) | -0.166 | -1.92 (inactive) | 0.0288 (inactive) | 2.09 (inactive) | -0.333 (inactive) | 1.96 | 0.151 | 0.0274 | 0.286 | -0.744
9 | C=CCNC(=O)[C@@H]1[C@H]2C(=O)O[C@H](c3ccccc3)[C@H](c3ccccc3)N2[C@H](c2ccc(OCCO)cc2)[C@@]12C(=O)N(C(=O)OCCOC)c1ccc(C#CCCO)cc12 | 0.32 | 1.17 | 1.12 | 0.736 | 1.33 | 0.482 | -0.295 | 1.1 | 0.719 | -11.1 (active) | 0.85 | -3.32 (inactive) | -0.594 (inactive) | -0.375 (inactive) | 0.0859 (inactive) | 0.712 | -0.0521 | 0.625 | 0.582 | 1.17
10 | CCOC(=O)C=Cc1cc(F)ccc1O | 0.354 | -0.166 | 0.727 | -0.333 | 0.0875 | 0.0013 | -1.8 | -0.471 | 0.0203 | 0.701 (inactive) | 0.139 | -4.58 (inactive) | -0.557 (inactive) | 0.276 (inactive) | -0.804 (inactive) | 0.761 | 0.0705 | 0.165 | 0.448 | -0.587
